Records with an inconclusive call do not appear. Calls of active or inactive are those of the source. Calls come from the whole dose curve; as a rule, active = well fitted inhibition curve with a large enough effect; inconclusive = small, poorly fitted or top-dose-only effect; inactive = flat fitted curve, though single readings scatter. Where a SMILES comes first, the peptide text is derived from it. [ ]: non-standard residue; d: D form. The star is where a group is joined. Dolaproine = CO[C@@H]([C@@H]1CCCN1)[C@@H](C)C(=O)O; Dil = CC[C@H](C)[C@H](NC)[C@@H](CC(=O)O)OC; NMe2Val = CC(C)[C@@H](C(=O)*)N(C)C; X1 = C[C@@H](N*)[C@@H](O)c1ccccc1; NMeV = CN[C@H](C(=O)O)C(C)C
assay: Identification of antibody-drug conjugate (ADC) payloads which are substrates of ATP-binding cassette drug efflux transporters: ABCB1-HeLa-KB-3-1 cell line; settings: KB-3-1 (HeLa derivative) viability, CellTiter-Glo, 48 h
Excerpt: Antibody-drug conjugates (ADCs) feature an antibody recognizing a specific protein joined to a potent toxic payload. Numerous antibody-drug conjugates have received FDA approval; however, clinical resistance arises. Resistance mechanisms include decreased expression or mutation of the antibody target, impaired payload release, or increased expression of ATP-binding cassette (ABC) efflux transporters associated with multidrug resistance. We therefore sought to characterize the interaction of ABC multidrug transporters with ADC payloads. We performed a high-throughput screen with 27 common ADC payloads using cells lines expressing ABC transporters P-glycoprotein (P-gp, encoded by ABCB1) or ABCG2 (encoded by ABCG2). Confirmatory assays were also performed using cells transfected to express P-gp, ABCG2, or MRP1 (encoded by ABCC1). Several commonly used ADC payloads were substrates of P-gp, including calicheamicin gamma1, monomethyl auristatin E, DM1, and DM4. All the pyrrolobenzodiazepines tested - SJG136, SGD-1882, SG2057, and SG3199 - were substrates of P-gp, ABCG2, and MRP1. […] These findings highlight the risk of transporter-mediated resistance with certain ADC payloads and underscore the importance of selecting payloads that evade ABC transporter recognition in future ADC development.
HEK-293 cells were transfected with empty vector (pcDNA) or vector containing the human ABCB1 (MDR-19), ABCG2 (R-5), or ABCC1 gene (MRP1) and were maintained in EMEM with 2 mg/mL G418 added to maintain transporter expression. The HeLa derivative KB-3-1 and the P-gp overexpressing KB-8-5-11 subline were maintained in DMEM; KB-8-5-11 additionally received 100 ng/mL colchicine. H460 parental cells were obtained from the Division of Cancer Treatment and Diagnosis Tumor Repository, National Cancer Institute at Frederick, MD and were cultured in RPMI. The ABCG2 expressing subline H460 MX20 was generated by selecting H460 cells in 20 nM mitoxantrone. Media in all cases was supplemented with 10% FBS and 1% penicillin-streptomycin. We explored 27 common ADC payloads, in two orthogonal, paired cell line sets-a drug selected and transfected set for each transporter--to identify substrates of the ABC transporters P-gp and ABCG2. Compounds were sourced from Levena Biopharma (San Diego, CA), Selleck Chem (Houston, TX), ChemieTek (Indianapolis, IN), or Microsource Discovery Systems (Gaylordsville, CT). Screening was performed as previously described. Briefly, cells were plated at a density of 500 cells/well in 1536 well plates with compounds added using a 1536-head pin tool (Kalypsys, San Diego CA). Cells were incubated with cytotoxic drugs and processed with CellTiter Glo reagent (Promega, Madison, WI) to determine viability after 48 hours. P-gp substrates were identified by comparing compound activity between paired sets of low-expressing (sensitive) and over-expressing (resistant) cell lines.

| Structure (SMILES) | Potency |
| --- | --- |
| CC[C@H](C)[C@@H]([C@@H](CC(=O)N1CCC[C@H]1[C@H](OC)[C@@H](C)C(=O)N[C@H](C)[C@@H](O)c1ccccc1)OC)N(C)C(=O)[C@@H](NC(=O)[C@H](C(C)C)N(C)C)C(C)C | 0.2 nM (active) |
| CC[C@H](C)[C@@H]([C@@H](CC(=O)N1CCC[C@H]1[C@H](OC)[C@@H](C)C(=O)N[C@@H](Cc1ccccc1)C(=O)O)OC)N(C)C(=O)[C@@H](NC(=O)[C@H](C(C)C)N(C)C)C(C)C (NMe2Val-V[Dil][Dolaproine]F-OH) | 33.4 nM (active) |
| CC[C@H](C)[C@H](NC(=O)[C@H]1CCCCN1C)C(=O)N(C)[C@H](C[C@@H](OC(C)=O)c1nc(C(=O)N[C@@H](Cc2ccccc2)C[C@H](C)C(=O)O)cs1)C(C)C | 0.3 nM (active) |
| CC[C@H](C)[C@H](NC(=O)[C@H]1CCCCN1C)C(=O)N(C)[C@H](C[C@@H](OC(C)=O)c1nc(C(=O)O)cs1)C(C)C | 472 nM (active) |
| CC[C@H](C)[C@@H]([C@@H](CC(=O)N1CCC[C@H]1[C@H](OC)[C@@H](C)C(=O)N[C@H](C)[C@@H](O)c1ccccc1)OC)N(C)C(=O)[C@@H](NC(=O)[C@@H](NC)C(C)C)C(C)C (H-[NMeV]V[Dil][Dolaproine]-X1) | 0.3 nM (active) |
| CC[C@@]1(O)C(=O)OCc2c1cc1n(c2=O)Cc2cc3ccccc3nc2-1 | 334 nM (active) |
| COc1cccc2c1C(=O)c1c(O)c3c(c(O)c1C2=O)C[C@@](O)(C(=O)CO)CC3OC1CC(N2CCOC(OC)C2)C(O)C(C)O1 (stereo not given in full) | 11.8 nM (active) |
| COc1cc2cc(C(=O)N3C[C@@H](CCl)c4c3cc(O)c3ccccc43)[nH]c2c(OC)c1OC | 1.3 nM (active) |
| CC[C@H](C)[C@@H]1NC(=O)CNC(=O)[C@H]2Cc3c([nH]c4cc(O)ccc34)S(=O)C[C@H](NC(=O)CNC1=O)C(=O)N[C@@H](CC(N)=O)C(=O)N1C[C@H](O)C[C@H]1C(=O)N[C@@H]([C@@H](C)[C@@H](O)CO)C(=O)N2 (stereo not given in full) | 5290 nM (active) |
| COc1cc2cc(c1Cl)N(C)C(=O)C[C@H](OC(=O)[C@H](C)N(C)C(=O)CCC(C)(C)S)[C@]1(C)OC1[C@H](C)C1C[C@@](O)(NC(=O)O1)[C@H](OC)/C=C/C=C(\C)C2 (stereo not given in full) | 0.5 nM (active) |

Source: PubChem BioAssay AID2061305 (National Center for Advancing Translational Sciences (NCATS), 2025)
